Assay results reported in PubChem BioAssay (NCATS).

These compounds were tested against Glucocorticoid receptor (Homo sapiens) (UniProt P04150) (assay: GR-GFP Redistribution (AID 450;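 active = compounds whose dose series gives a full or clear partial fitted curve of increased nuclear translocation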)). Conditions: U2OS GR-GFP nuclear translocation, laser cytometry, 2 h.
Potency is read from the fitted curve at half-maximal effect.

Chain of Glucocorticoid receptor (Homo sapiens) (P04150 whole entry, looked up, the tested form may be a part): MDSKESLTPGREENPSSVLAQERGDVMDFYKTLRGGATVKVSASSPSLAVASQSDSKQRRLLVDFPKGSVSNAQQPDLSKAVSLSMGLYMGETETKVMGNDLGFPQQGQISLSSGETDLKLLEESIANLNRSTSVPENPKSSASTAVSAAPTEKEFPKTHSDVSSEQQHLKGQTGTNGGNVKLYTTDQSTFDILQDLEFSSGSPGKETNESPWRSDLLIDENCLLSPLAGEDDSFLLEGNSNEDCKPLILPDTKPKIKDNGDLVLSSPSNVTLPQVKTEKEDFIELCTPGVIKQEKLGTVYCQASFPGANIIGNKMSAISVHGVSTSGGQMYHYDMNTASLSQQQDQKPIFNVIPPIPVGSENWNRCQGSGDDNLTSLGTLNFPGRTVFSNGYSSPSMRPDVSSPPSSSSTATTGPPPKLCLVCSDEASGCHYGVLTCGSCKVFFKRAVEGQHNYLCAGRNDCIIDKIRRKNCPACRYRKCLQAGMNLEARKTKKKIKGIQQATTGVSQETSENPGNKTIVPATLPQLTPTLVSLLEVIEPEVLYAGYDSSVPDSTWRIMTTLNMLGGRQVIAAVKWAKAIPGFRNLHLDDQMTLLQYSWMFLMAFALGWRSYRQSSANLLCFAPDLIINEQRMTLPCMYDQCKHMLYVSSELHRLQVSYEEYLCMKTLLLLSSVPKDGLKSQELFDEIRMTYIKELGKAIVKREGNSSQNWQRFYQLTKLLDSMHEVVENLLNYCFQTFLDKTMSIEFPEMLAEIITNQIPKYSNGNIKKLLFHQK

Potency, inactive:
CNc1nc(-c2ccc3c(c2)OCO3)nc2ccccc12 > 46 µM
O=c1c(-c2ccccc2)nc2cnc(Nc3ccccc3)nc2n1Cc1cccs1 > 9.22 µM
c1csc(CNc2ccnc(-c3ccoc3)n2)c1 > 46 µM
Cc1ccccc1-c1nccc(NCCN2CCOCC2)n1 > 46 µM
CCNc1ncc2nc(-c3ccc(OC)cc3)c(=O)n(C[C@H]3CCCO3)c2n1 > 9.22 µM
CC(=O)NCCNc1nc(-c2cccnc2)nc2ccccc12 > 46 µM
Cc1cccc(CNc2cc(-c3c(C)noc3C)ncn2)c1 > 46 µM
CCNc1ncc2ncc(=O)n(CCOC)c2n1 > 46 µM
CCNc1ncc2nc(-c3ccccc3)c(=O)n(Cc3cccs3)c2n1 > 9.22 µM
COCCNc1nc(-c2ccccc2Cl)nc2ccccc12 > 46 µM
COc1cccc(-c2cncnc2N(C)Cc2ccco2)c1 > 46 µM
CN(C)C(=O)c1ccc(-c2cncnc2NCCc2cnc[nH]2)cc1 > 46 µM
Cc1cnc(CNc2ccnc(-c3ccccc3C(F)(F)F)n2)cn1 > 46 µM
FC(F)(F)c1ccccc1-c1nccc(NCc2cccs2)n1 > 46 µM
c1cncc(-c2cncnc2NC2CCNCC2)c1 > 46 µM
Cn1c(=O)c(-c2ccccc2)nc2cncnc21 > 9.22 µM
CN(C)Cc1ccccc1-c1nc(N(C)C)c2ccccc2n1 > 46 µM
O=c1c(-c2cc(F)cc(F)c2)nc2cnc(Nc3ccccc3)nc2n1C[C@H]1CCCO1 > 9.22 µM
CCNc1ncc2nc(-c3ccc(F)cc3)c(=O)n(CCOC)c2n1 > 9.22 µM
CCNc1ncc2nc(C)c(=O)n(CCC#N)c2n1 > 9.22 µM
FC(F)(F)c1ccccc1-c1ccc2ncnc(NCc3cccnc3)c2c1 > 46 µM
CCNc1ncc2nc(-c3cccs3)c(=O)n(C)c2n1 > 9.22 µM
COc1ccc(CNc2ncnc3ccc(-c4cccnc4)cc23)c(OC)c1 > 46 µM
COc1ccc(-n2c(=O)cnc3cnc(OC)nc32)cc1 > 9.22 µM
Cc1noc(C)c1-c1ccc2ncnc(N3CCN(C)CC3)c2c1 > 46 µM
O=c1cnc2cncnc2n1Cc1ccccc1Cl > 9.22 µM
Cc1ccccc1-c1cc(Nc2ccccc2)ncn1 > 46 µM
COc1ncc2nc(-c3ccccc3)c(=O)n(-c3ccccc3)c2n1 > 9.22 µM
COc1ncc2nc(-c3ccc(F)cc3)c(=O)n(-c3ccccc3)c2n1 > 9.22 µM
CN1CCN(c2ncc3ncc(=O)n(CCC#N)c3n2)CC1 > 9.22 µM
Cc1noc(C)c1-c1cncnc1NCc1ccccc1 > 46 µM
COc1cccc(Cn2c(=O)c(-c3ccc(F)cc3)nc3cnc(N(C)C)nc32)c1 > 9.22 µM
COCCNc1ncnc2ccc(-c3cccc(OC)c3)cc12 > 46 µM
FC(F)(F)c1ccccc1-c1nc(NCCN2CCOCC2)c2ccccc2n1 > 46 µM

Each compound was assayed against Glucocorticoid receptor (Homo sapiens) (UniProt P04150) (assay: GR-EFC Redistribution (AID 451)). Conditions: CHO-K1 GR-EFC translocation, beta-gal luminescence, 2 h.
How it was run: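 CHO-K1 cells stably expressing nuclear-localized β-gal enzyme acceptor and GR fused C-terminally to the enzyme donor fragment; ligand-driven nuclear translocation restores β-gal by complementation. Compounds titrated up to 46 uM final, 2 h at 37 °C; luminescence read.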

Potency, inactive:
Cc1noc(C)c1-c1nccc(N2CCOCC2)n1 > 46 µM
CNc1nc(-c2ccc3c(c2)OCO3)nc2ccccc12 > 46 µM
O=c1c(-c2ccccc2)nc2cnc(Nc3ccccc3)nc2n1Cc1cccs1 > 46 µM
c1csc(CNc2ccnc(-c3ccoc3)n2)c1 > 46 µM
Cc1ccccc1-c1nccc(NCCN2CCOCC2)n1 > 46 µM
CCNc1ncc2nc(-c3ccc(OC)cc3)c(=O)n(C[C@H]3CCCO3)c2n1 > 46 µM
CC(=O)NCCNc1nc(-c2cccnc2)nc2ccccc12 > 46 µM
CCNc1ncc2ncc(=O)n(CCOC)c2n1 > 46 µM
CCNc1ncc2nc(-c3ccccc3)c(=O)n(Cc3cccs3)c2n1 > 46 µM
COCCNc1nc(-c2ccccc2Cl)nc2ccccc12 > 46 µM
COc1cccc(-c2cncnc2N(C)Cc2ccco2)c1 > 46 µM
Cc1cnc(CNc2ccnc(-c3ccccc3C(F)(F)F)n2)cn1 > 46 µM
FC(F)(F)c1ccccc1-c1nccc(NCc2cccs2)n1 > 46 µM
c1cncc(-c2cncnc2NC2CCNCC2)c1 > 46 µM
c1ccc(Nc2cc(-c3ccoc3)ncn2)cc1 > 46 µM
Cn1c(=O)c(-c2ccccc2)nc2cncnc21 > 46 µM
CN(C)Cc1ccccc1-c1nc(N(C)C)c2ccccc2n1 > 46 µM
CN(C)c1ncc2nc(-c3ccc(F)cc3)c(=O)n(C)c2n1 > 46 µM
O=c1cnc2cnc(Oc3cccc(Cl)c3)nc2n1C[C@H]1CCCO1 > 46 µM
O=c1c(-c2cc(F)cc(F)c2)nc2cnc(Nc3ccccc3)nc2n1C[C@H]1CCCO1 > 46 µM
CCNc1ncc2nc(-c3ccc(F)cc3)c(=O)n(CCOC)c2n1 > 46 µM
CCNc1ncc2nc(C)c(=O)n(CCC#N)c2n1 > 46 µM
FC(F)(F)c1ccccc1-c1ccc2ncnc(NCc3cccnc3)c2c1 > 46 µM
CCNc1ncc2nc(-c3cccs3)c(=O)n(C)c2n1 > 46 µM
COc1ccc(CNc2ncnc3ccc(-c4cccnc4)cc23)c(OC)c1 > 46 µM
COc1ccc(-n2c(=O)cnc3cnc(OC)nc32)cc1 > 46 µM
c1csc(CNc2ncnc3ccc(-c4ccoc4)cc23)c1 > 46 µM
Cc1noc(C)c1-c1ccc2ncnc(N3CCN(C)CC3)c2c1 > 46 µM
O=c1cnc2cncnc2n1Cc1ccccc1Cl > 46 µM
Cc1ccccc1-c1cc(Nc2ccccc2)ncn1 > 46 µM
COc1ncc2nc(-c3ccccc3)c(=O)n(-c3ccccc3)c2n1 > 46 µM
COc1ncc2nc(-c3ccc(F)cc3)c(=O)n(-c3ccccc3)c2n1 > 46 µM
CN1CCN(c2ncc3ncc(=O)n(CCC#N)c3n2)CC1 > 46 µM
Cc1noc(C)c1-c1cncnc1NCc1ccccc1 > 46 µM
COc1cccc(Cn2c(=O)c(-c3ccc(F)cc3)nc3cnc(N(C)C)nc32)c1 > 46 µM
COCCNc1ncnc2ccc(-c3cccc(OC)c3)cc12 > 46 µM
FC(F)(F)c1ccccc1-c1nc(NCCN2CCOCC2)c2ccccc2n1 > 46 µM
